Assay results: PubChem BioAssay

test: hepatitis C replication reporter changes, two-sided – Huh7 cells, luciferase reporter, HCV replication inhibitor project, primary screen (AID 1109); details: Huh7 HCV replicon luciferase reporter, 48 h; higher = more signal;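 note: huh7 hepatoma cells harbouring a luciferase neomycin HCV replicon reporter; luciferase luminescence as measure of HCV replicon replication; test concentration not given here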

SMILES	z-score
Cc1nc2cc(Br)ccc2c(=O)n1Cc1cccc(O)c1	0.201
C=C[C@@H](C)[C@H](O)c1ccc(OCCO)cc1	0.27
C=CCN1C(=O)[C@]2(O[C@H](CCO)[C@@H]([Si](C)(C)c3ccc(OC)cc3)[C@@H]2C)c2cc(NC(=O)c3ccc(OC)cc3)ccc21	-5.1
CCOC(=O)C[C@H]1[C@H](OC(=O)c2cc3ccccc3oc2=O)[C@@H](NC(=O)c2ccc3ccccc3c2)c2cc(OCCCO)ccc2N1C(=O)Cc1ccc(OC)cc1	-1.6
COc1ccc(C#Cc2ccc3c(c2)[C@]2(C(=O)N3)[C@H](c3ccc(OCCO)cc3)N3[C@H](c4ccccc4)[C@H](c4ccccc4)OC(=O)[C@H]3[C@@H]2C(=O)N2CCc3cc(OC)c(OC)cc3C2)cc1	-1.23
COC(=O)c1c2oc(c1C(=O)OC)C(=O)N1CCC[C@H]1Cn1nncc1CN(Cc1ccccc1)C(=O)N[C@H](CO)CC2	0.253
COC(=O)C(CC#Cc1ccc2c(c1)[C@]1(C(=O)N2)[C@H](c2ccc(O)cc2)N2[C@H](c3ccccc3)[C@H](c3ccccc3)OC(=O)[C@H]2[C@@H]1C(=O)N1CCCCCCC1)C(=O)OC	-1.69
C=C[C@H](C)[C@H](OC(=O)Nc1ccc(OC)cc1)c1ccc(OCCO)cc1	0.0055
[N-]=[N+]=NC[C@H](Cc1ccccc1)NC(=O)c1ccccc1	2.25
COc1ccc([Si](C)(C)[C@H]2[C@H](CC(=O)N3Cc4ccccc4C[C@H]3CO)O[C@@]3(C(=O)N(Cc4ccc(N5C(=O)c6cccc7cccc5c67)cc4)c4ccccc43)[C@@H]2C)cc1	-3.26
